PubChem BioAssay AID540356 (Broad Institute, 2011)
About 360 (14%) of roughly 2,500 compounds were called active.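 How the source made its calls: active means signal-lowering compounds whose fitted half-maximal concentration AC50 is no higher than ten times their top tested concentration; inconclusive means flat curve with 30 to 70% inhibition, or poor fit; inactive means flat within 30%, signal increase, or AC50 above limit.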 A selection follows.

Assay: HRP/luminol detection interference without ALR, dose response, artefact control for ALR inhibitor project, biochemical, luminescence, no ALR or DTT, cherry-pick (AID 540356);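 on activity change, negative = inhibition: 0% = median of neutral control wells and -100% = median of quercitin 100 µM wells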
Conditions: HRP/H2O2 luminol luminescence counterscreen; series mostly up to 10 µM; activity change, negative = inhibition: at the top concentration

Compound	activity change, negative = inhibition	AC50
O=C(NCc1ccccn1)c1ccc2c(c1)N(Cc1ccccc1)CCS2	0.248% (inactive)	–
CC(=O)Oc1cc2oc(=O)cc(C)c2cc1Cl	-1.43% (inactive)	–
Nc1[nH]c(N=NC(=O)c2ccc(F)cc2)c2ccccc12	–	> 10 µM (inactive)
O=C(NCCCN1CCCC1)c1ccc2c(Cl)c3c(nc2c1)CCCC3	-1.03% (inactive)	–
S=c1[nH]nc(-c2ccco2)n1C1CCCCC1	-1.24% (inactive)	–
CC(C)C1C(C#N)=C(N)Oc2n[nH]c(-c3cccs3)c21 (configuration not stated)	-0.778% (inactive)	–
CCCCCCCc1c(C#N)c(N)[nH]c(=S)c1C#N	-5.05% (inactive)	–
Cc1ccc2c(C)c(C(=O)Nc3ccc(S(=O)(=O)Nc4onc(C)c4C)cc3)oc2c1	-6.98% (inactive)	–
Cc1cc(N2CCN(c3ccccc3)CC2)n2ncnc2n1	-4.68% (inactive)	–
Nc1cccc(-c2cn3cccnc3n2)c1	–	4.52 µM (active)
O=Cc1ccc(O)c(O)c1	-9.22% (inactive)	–
O=C(c1ccc2c(c1)OCO2)N1CCN(c2ccccc2)CC1	0.839% (inactive)	–
O=C(NN=C1CCC(=NNC(=O)c2cccnc2)CC1)c1cccnc1	–	8.24 µM (active)
COc1ccc(OC)c(CNc2ccc3c(c2)nc(C)n3C)c1	-7.25% (inactive)	–
O=C(NNc1cc(Br)c(O)c(Br)c1)c1ccccc1	-1.51% (inactive)	–
Cc1ccc(S(=O)(=O)Nc2cc(C)c(O)cc2C)cc1	-3.78% (inactive)	–
S=c1[nH]nc(-c2ccncc2)n1/N=C/C=C/c1ccccc1	-11.5% (inactive)	–
O=C(NNc1cccc(Cl)c1)c1cccnc1Cl	–	6.88 µM (active)
Fc1ccc(CN2C3=NCCN3c3ccccc32)cc1	-0.206% (inactive)	–
NC(=O)c1ccc(CSc2nc3ccccc3s2)cc1	2.17% (inactive)	–
CN(CC(=O)N1CCN(c2ccccc2)CC1)S(=O)(=O)c1cnc[nH]1	-1% (inactive)	–
COC(=O)Cc1ccc(O)c(N)c1	-2.6% (inactive)	–
Clc1ccc(/C=C/c2ncc3ccccn23)cc1	-2.76% (inactive)	–
Oc1c(Cl)cc(Cl)cc1CNc1ccc(Br)cn1	-1.14% (inactive)	–

Compound	activity change, negative = inhibition	AC50
COc1cc(-n2c(-c3ccccc3)n[nH]c2=S)c(OC)cc1Cl	-5.76% (inactive)	–
O=C1CSC(=S)N1c1ccc(O)cc1	-14.2% (inactive)	–
O=C(Nc1ccc(O)cc1)c1ccc(C(=O)c2ccccc2)o1	-0.476% (inactive)	–
CCCCN(C)S(=O)(=O)c1ccc(C(=O)Nc2nnc(-c3ccco3)o2)cc1	-1.54% (inactive)	–
COc1ccccc1C(=O)NCCN1CCN(c2ccccc2)CC1	-0.099% (inactive)	–
O=c1oc2ccccc2cc1-c1ccc(O)cc1	-10.8% (inactive)	–
Fc1ccc(-c2ccnc(=S)[nH]2)cc1	–	2.78 µM (active)
Cc1cc(C)n2cc(CSc3nc4ccccc4[nH]3)nc2n1	-2.68% (inactive)	–
C=CCn1c(-c2ccc(N)cc2)nc2ccccc21	-1.15% (inactive)	–
Cn1cccc1CC(=O)N/N=C/c1ccc([N+](=O)[O-])cc1	-1.17% (inactive)	–
COc1cc(/C=N/Nc2nc(=O)[nH]nc2C)ccc1O	-6.83% (inactive)	–
COc1ccccc1N1CCN(C2CCCN(C(=O)CCc3c(C)noc3C)C2)CC1 (configuration not stated)	-1.06% (inactive)	–
COc1ccccc1-c1cc(-c2ccc(O)cc2)nc(N)c1C#N	-2.09% (inactive)	–
CN(C)S(=O)(=O)c1cccc(-c2cn3cccnc3n2)c1	-0.689% (inactive)	–
N#CCC(=O)Nc1ccc(C(=O)NCc2cccc(Cl)c2)cc1	3.3% (inactive)	–
c1csc(-c2nc3ccccn3c2NC2CCCCC2)c1	-1.18% (inactive)	–
O=c1/c(=C/c2ccc(O)cc2)sc2n1CCCN=2	–	9.71 µM (active)
O=C(N/N=C\c1cccc(Cl)c1)c1ccc(Cn2cccn2)o1	-1.36% (inactive)	–
Cc1ccc(C2SCC(=O)N2c2ccccc2)cc1 (configuration not stated)	-0.588% (inactive)	–
COc1cc(/C=N/NC(=O)CCN2CCCCC2)ccc1O	–	8.16 µM (active)
COc1cc(/C=N/NC(=O)c2nc3ccccn3c2C)cc(OC)c1O	-5.24% (inactive)	–
CN1CC(=O)N(CC(=O)Nc2ccc(SC(F)F)cc2)C1=O	0.156% (inactive)	–
S=c1[nH]nc(-c2ccncc2)n1Cc1ccco1	-1% (inactive)	–
Cc1cc(-c2n[nH]c(=S)n2/N=C/c2ccc(Cl)c([N+](=O)[O-])c2)n[nH]1	-7.21% (inactive)	–

Compound	activity change, negative = inhibition	AC50
Cc1occc1C(=O)N1CCCC(Nc2ccc(C(C)C)cc2)C1 (configuration not stated)	-3.64% (inactive)	–
COc1ccc(Br)cc1C(=O)Nc1ccc(O)cc1	-12.1% (inactive)	–
O=C(O)c1ccccc1C(=O)Nc1ccc(-c2csc(-c3ccccc3)n2)cc1	1.08% (inactive)	–
CN(C)c1ccc(-c2n[nH]c(=S)n2-c2ccccc2)cc1	-1.29% (inactive)	–
CCN(CC)c1ccc(/C=N/NC(=O)c2ccco2)c(O)c1	-2.67% (inactive)	–
CCCc1ccc(-c2cc(N)n[nH]2)cc1	1.55% (inactive)	–
O=C(CN1CCN(c2ccc(O)cc2)CC1)Nc1ccc(S(=O)(=O)N2CCCC2)cc1	-5.81% (inactive)	–
CC1CCC2C(C1)Nc1c(C(=O)O)cccc1C2(C)C (configuration not stated)	-7.59% (inactive)	–
Cc1ccn2c(NC(C)(C)C)c(-c3cccs3)nc2c1	-6.03% (inactive)	–
Cc1ccc(NC(=O)CCC(=O)N/N=C/c2ccc(O)cc2)cc1	-3.47% (inactive)	–
CC(NC(=O)c1ccccc1)C(=O)N/N=C/c1ccc(O)cc1 (configuration not stated)	-7.56% (inactive)	–
Cc1nc(C)c(CC(=O)N/N=C/c2ccc(O)cc2)c(=O)[nH]1	-2.84% (inactive)	–
NNC(=O)CCc1nc2ccc(O)cc2[nH]1	–	10.3 µM (active)
COc1ccc(N2CCN(C(=O)CCNC(=O)c3ccc(C(C)(C)C)cc3)CC2)cc1	-1.79% (inactive)	–
Cc1ccc(CN2CCN(/N=C/c3ccc(O)c(O)c3)CC2)cc1	-16.5% (inactive)	–
CCc1c(C)c2cc(Cl)c(O)c(CN3CCCCC3)c2oc1=O	-0.144% (inactive)	–
Clc1c(CSc2nc3ccccc3o2)nc2ccccn12	-2.53% (inactive)	–
Oc1cc2c(cc1O)C(c1ccccc1)CNCC2 (configuration not stated)	–	4.68 µM (active)
Cc1[nH]c2ccccc2c1N=Nc1cccc(C(=O)O)c1	-10.3% (inactive)	–
CC12CCC(C(=O)N/N=C/c3ccc(O)cc3)(OC1=O)C2(C)C (configuration not stated)	–	8.23 µM (active)
Cc1nn(-c2ccccc2)c(C)c1-c1cc(C(=O)N/N=C/c2ccc(O)cc2)[nH]n1	-5.99% (inactive)	–
NNC(=O)c1cc(-c2ccccc2)sc1N	-1.19% (inactive)	–
Oc1ccc(/C=N/N=C/c2ccc(O)c(O)c2)cc1O	–	2.39 µM (active)
COc1cccc(/C=N/NC(=O)CC2C(=O)NN=C2C)c1O (configuration not stated)	-6.48% (inactive)	–

Compound	activity change, negative = inhibition	AC50
CC(C)(C)c1cc(-c2n[nH]c(=S)n2-c2ccccc2F)n[nH]1	-5.97% (inactive)	–
CC(=O)N/N=C/c1cc(C)n(-c2ccc(Br)cc2)c1C	-6.43% (inactive)	–
Nc1ccc(N2CCN(C(=O)c3ccco3)CC2)cc1	-15% (inactive)	–
O=C(CN1CCN(c2ccccc2)CC1)Nc1ccccc1Cl	-0.658% (inactive)	–
COc1ccc(N2CCC(CNC(=O)Nc3ccc(OC)cc3OC)C2)cc1 (configuration not stated)	-2.98% (inactive)	–
COc1ccccc1N1CCN(S(=O)(=O)c2ccccc2)CC1	5.49% (inactive)	–
CC(=O)Oc1ccc(-c2cccc(C(=O)N(C)c3ccc(O)cc3)c2)cc1	-3.13% (inactive)	–
S=c1[nH]nc(-c2ccco2)n1/N=C/c1ccccc1	-3.81% (inactive)	–
N#CC1=C(N)Oc2n[nH]c(-c3cccs3)c2C1c1ccco1 (configuration not stated)	-15% (inactive)	–
Cc1ccc(S(=O)(=O)NNC(=O)c2ccc3ccccc3n2)cc1	-12.9% (inactive)	–
CN(C)c1ccc(CNS(=O)(=O)c2ccc3c(c2)NC(=O)CS3)cc1	4.17% (inactive)	–
CC(=O)N1CCN=C1SCc1cccc(F)c1	0.475% (inactive)	–
COc1ccc(C2=CSC3=NNC4(CCCCC4)NN23)cc1	-0.282% (inactive)	–
C/C(=N\NC(=O)c1csc2ccccc12)c1ccc(O)cc1	-13.2% (inactive)	–
COc1cc(C(=S)N(C)C)ccc1O	-16.8% (inactive)	–
COc1ccccc1NC(=O)Nc1ncccc1C	-3.86% (inactive)	–
Oc1ccccc1-c1n[nH]c(=S)n1Cc1ccco1	-1.91% (inactive)	–
O=C(Nc1ccc(Cl)c(Cl)c1)Nc1ccccc1C(=O)O	-2.26% (inactive)	–
CC1CC/C(=N/Nc2ccccc2)C(=O)N1 (configuration not stated)	0.626% (inactive)	–
CCn1c(/C=C/c2ccc(O)cc2)nc2ccccc2c1=O	-1.78% (inactive)	–
O=C(CCn1cnc2ccccc21)N/N=C/c1ccc(O)cc1	–	9.88 µM (active)
O=C(O)C(c1ccccc1)N1C(=O)/C(=C\c2ccc(O)c(O)c2)SC1=S (configuration not stated)	–	5 µM (active)
COc1ccccc1NS(=O)(=O)c1cc([N+](=O)[O-])ccc1N/N=C/c1c[nH]c2ccccc12	3.54% (inactive)	–
Nc1nc(-c2c[nH]c3ccccc23)cs1	-0.944% (inactive)	–

Compound	activity change, negative = inhibition	AC50
COc1ccc(CC(=O)N2CCN=C2SCc2cccc([N+](=O)[O-])c2)cc1	-3.08% (inactive)	–
Cc1cc(C)n2nc(C(=O)N/N=C/c3ccc(O)cc3)nc2n1	-6.76% (inactive)	–
O=C(NNc1c2ccccc2nc2ccccc12)c1ccccc1O	-2.21% (inactive)	–
Cc1ccc(-n2c(-c3ccc(Cl)cc3)n[nH]c2=S)c(C)c1	-6.19% (inactive)	–
CC(=NC1CCCC1)c1c(C)[nH]n(-c2nc3ccccc3s2)c1=O	-5.59% (inactive)	–
O=C(NNc1nc2ccccc2s1)c1ccccc1F	–	5.35 µM (active)
COc1ccc(-c2cn[nH]c2-c2ccc(OC)cc2O)cc1	-0.281% (inactive)	–
c1ccc(-c2cc(N3CCCCCC3)n[nH]2)cc1	-2.05% (inactive)	–
Cc1ccc(S(=O)(=O)NN2C(=O)/C(=C/c3cccnc3)SC2=S)cc1	0.314% (inactive)	–
CCCn1c(CCC(=O)O)ccc1-c1cccs1	-6.04% (inactive)	–
C/C(=N\NC(=O)c1ccc(N/N=C(\C)c2ccncc2)cc1)c1ccncc1	–	7.62 µM (active)
CC(=O)Nc1ccc(N2C(=O)CSC2c2ccccc2)cc1 (configuration not stated)	3.31% (inactive)	–
Cc1cc(C)nc(NNC(=O)c2ccccc2O)n1	-6.11% (inactive)	–
N/C(=N/O)c1ccccc1N1CCC(Cc2ccccc2)CC1	-3.88% (inactive)	–
ClCc1csc(-c2ccc(Cl)cc2)n1	-0.804% (inactive)	–
COc1ccc(CC(=O)N2CCN=C2SCc2ccc([N+](=O)[O-])cc2)cc1	-0.324% (inactive)	–
O=S(=O)(Nc1ccc(N2CCCCC2)cc1)c1cccc2cccnc12	-3.36% (inactive)	–
COC(=O)[C@H](Cc1ccccc1)NC(=O)N1CCN(c2ccccc2)CC1	0.603% (inactive)	–
CC[C@@H](C)[C@H](NC(=O)Cc1c(C)c2cc3c(C)coc3c(C)c2oc1=O)C(=O)O	-7.97% (inactive)	–
Cc1nc(SCc2cccnc2)[nH]c(=O)c1C	1.87% (inactive)	–
Cc1cc(C(=O)NNc2ccc(F)cc2F)no1	2.69% (inactive)	–
